The values below come from publication PMC7826789 (International Journal of Molecular Sciences, 2021).

Common to all, as to conditions: Compound Concentration (nM):1000
Experiment [1] concerns FGFR3.
Experiment [2] concerns FGFR4.
The subject of experiment [3] is FGR.
The test system of experiment [4] is FLT1.
Experiment [5] concerns FLT3(D835H).
Experiment [6] deals with FLT3(D835V).
Experiment [7] has as its system FLT3(D835Y).
The test system of experiment [8] is FLT3(ITD).
In experiment [9] the test system is FLT3(ITD,D835V).
For experiment [10], the system named is FLT3(ITD,F691L).
In experiment [11] the test system is FLT3(K663Q).
The subject of experiment [12] is FLT3(N841I).
For experiment [13], the system named is FLT3(R834Q).
Experiment [14] relates to FLT3-autoinhibited.
Experiment [15] concerns FLT3.
Experiment [16] deals with FLT4.
In experiment [17] the test system is FRK.
The test system of experiment [18] is FYN.
For experiment [19], the system named is GAK.
Experiment [20] has as its system T1, GCN2(Kin.Dom.2,S808G).
T1 construct: gene EIF2AK4
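Note: KINOMEscan scanMAX binding as percent activity remaining versus control; lower means stronger binding.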

With `COc1ccccc1-c1cc(/C=C2\C(=O)Nc3ncc(Br)cc32)cc(Br)c1O` [GW442130X], the “Percent Control” value is 100% in experiment [1]; 100% in [2]; 100% in experiment [3]; 100% in [4]; 86% in [5]; 73% in experiment [6]. In addition, the “Percent Control” value is on record as 40% in experiment [7]; 100% in experiment [8]; 92% in experiment [9]; 100% in [10]; 100% in [11]; 85% in [12]. Also, the “Percent Control” value stood at 87% in [13]; 100% in experiment [14]; 100% in [15]; 96% in experiment [16]; 100% in [17]; 93% in experiment [18]. The “Percent Control” value in [19] amounted to 83%; in [20], 79%.

On to `COc1ccc(COc2ccc(Cc3cnc(N)nc3N)cc2OC)cc1` [GW632580X], for which the “Percent Control” value in [1] is 95%; in experiment [2] it was 98%; in experiment [3], 81%; in [4] it was 98%; in [5], 100%; in experiment [6], 100%. Further, the “Percent Control” value in experiment [7] is on record as 81%; in experiment [8], 87%; in experiment [9], 100%; in experiment [10] it was 99%; in experiment [11] it was 79%; in experiment [12], 75%. The “Percent Control” value in experiment [13] turned out to be 97%; in experiment [14], 99%; in experiment [15] it was 100%; in [16] it was 90%; in experiment [17], 100%; in experiment [18], 100%. The results for the “Percent Control” value in experiment [19] and in experiment [20] were 95% and 100%, respectively.

`CCc1ccc(Oc2nccc(-c3c(-c4ccc(F)cc4)ncn3C3CCNCC3)n2)cc1` [SB-242719]: the “Percent Control” value in experiment [1] was 100%; in [2], 91%; in experiment [3] it was 87%; in experiment [4], 100%; in experiment [5], 88%; in [6] it was 100%. Also, the “Percent Control” value is on record as 100% in [7]; 99% in experiment [8]; 89% in experiment [9]; 93% in experiment [10]; 96% in experiment [11]; 69% in experiment [12]. In addition, the “Percent Control” value in experiment [13] was 90%; in experiment [14], 100%; in [15], 71%; in [16] it was 95%; in [17], 99%; in [18], 96%. For the same molecule, the “Percent Control” value in experiment [19] turned out to be 84%; in experiment [20], 100%.

As to `NS(=O)(=O)c1ccc(N/N=C2\C(=O)Nc3ccc(Cl)cc32)cc1` [GW280670X], the “Percent Control” value in [1] is 100%; in [2] it was 100%; in [3] it was 100%; in [4], 100%; in experiment [5], 83%; in experiment [6], 31%. The “Percent Control” value amounted to 100% in experiment [7]; 59% in experiment [8]; 60% in experiment [9]; 36% in [10]; 18% in experiment [11]; 100% in [12]. In addition, the “Percent Control” value is listed as 68% in experiment [13]; 15% in experiment [14]; 21% in experiment [15]; 100% in experiment [16]; 100% in experiment [17]; 100% in experiment [18]. Also, the “Percent Control” value in experiment [19] and in experiment [20] was 100% in each case.

For the molecule `Cl.O=S1CCN(Cc2ccc(-c3ccc4ncnc(Nc5ccc(OCc6ccccc6)c(F)c5)c4c3)o2)CC1` [GW576924A], the “Percent Control” value in [1] is 100%; in experiment [2], 100%; in [3], 100%; in experiment [4], 100%; in experiment [5], 100%; in experiment [6] it was 99%. The “Percent Control” value in experiment [7] was found to be 83%; in experiment [8], 100%; in experiment [9], 100%; in [10], 100%; in experiment [11] it was 93%; in experiment [12] it was 100%. Also, the “Percent Control” value in [13] is 100%; in [14], 87%; in experiment [15], 90%; in experiment [16] it was 100%; in experiment [17], 100%; in experiment [18], 100%. For the same molecule, the “Percent Control” value in experiment [19] and in [20] was 100% each time.

`NS(=O)(=O)c1ccc(N/N=C2\C(=O)Nc3ccc(C(=O)NCc4ccncc4)cc32)cc1` [GW300657X]: the “Percent Control” value in [1] is 82%; in experiment [2] it was 100%; in experiment [3] it was 100%; in [4] it was 80%; in experiment [5], 52%; in experiment [6], 0%. The “Percent Control” value amounted to 46% in experiment [7]; 64% in experiment [8]; 0.6% in experiment [9]; 17% in [10]; 92% in experiment [11]; 50% in [12]. Besides, the “Percent Control” value came to 68% in experiment [13]; 74% in experiment [14]; 82% in experiment [15]; 77% in [16]; 100% in experiment [17]; 96% in experiment [18]. Further, the “Percent Control” value in experiment [19] came out at 66%; in [20], 100%.

Consider `COc1cc(N2CCN(C(C)C)CC2)ccc1Nc1nc(Nc2ccc(F)cc2C(=O)NC[C@@H](O)CO)c2cc[nH]c2n1` [GSK1392956A], for which the “Percent Control” value is 97% in experiment [1]; 95% in experiment [2]; 81% in experiment [3]; 94% in [4]; 100% in [5]; 69% in experiment [6]. Besides, the “Percent Control” value came out at 68% in experiment [7]; 88% in experiment [8]; 79% in [9]; 40% in experiment [10]; 100% in experiment [11]; 74% in experiment [12]. For the same molecule, the “Percent Control” value in experiment [13] was determined as 100%; in [14], 95%; in experiment [15], 78%; in experiment [16], 85%; in [17] it was 100%; in experiment [18], 100%. In addition, the entries for the “Percent Control” value in experiment [19] and in [20] were 6.9% and 48%, respectively.

Consider `Cc1cc(O)cc(C)c1/C=C/c1cncc(C(N)=O)c1` [GW435821X], for which the “Percent Control” value was 100% in [1]; 100% in [2]; 64% in experiment [3]; 100% in [4]; 77% in [5]; 31% in experiment [6]. Moreover, the “Percent Control” value is 75% in experiment [7]; 100% in experiment [8]; 100% in experiment [9]; 100% in experiment [10]; 99% in [11]; 100% in [12]. Moreover, the “Percent Control” value in [13] amounted to 81%; in experiment [14] it was 100%; in [15], 95%; in experiment [16] it was 100%; in experiment [17], 45%; in experiment [18], 70%. Besides, the “Percent Control” value came to 75% in experiment [19] and 100% in experiment [20].

With `CCn1c(-c2nonc2N)nc2c(C#CC(C)(C)O)nc(OCCNC)cc21.Cl` [GSK949675], the “Percent Control” value is 100% in experiment [1]; 100% in [2]; 100% in [3]; 100% in experiment [4]; 43% in experiment [5]; 83% in [6]. Also, the “Percent Control” value in experiment [7] amounted to 30%; in experiment [8], 100%; in [9], 100%; in experiment [10], 22%; in [11], 100%; in [12] it was 100%. The “Percent Control” value in experiment [13] was 78%; in [14] it was 100%; in experiment [15] it was 100%; in experiment [16], 75%; in experiment [17], 100%; in experiment [18], 100%. The “Percent Control” value in experiment [19] is 100%; in [20], 89%.
